Assay outcomes: PubChem, National Center for Advancing Translational Sciences (NCATS)
A selection: hits, their analogues and other compounds. The true share with any hit is near 19%.
HT1080 IDH1KD tx: qHTS for induction of synthetic lethality in tumor cells producing 2HG: qHTS for the HT-1080-IDH1KD cell line; HT-1080 IDH1 knockdown viability, ATP luminescence, 48 h; Potency, µM (titrated, usually from 46.1 µM), for inactives: at the top dose activity, negative = toxicity, usual class: cytotoxic; 2% of 360,000 active; AID 686971, 2013;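 note: potency is the fitted concentration of half-maximal effect; 0% = DMSO wells and -100% = cell-free medium wells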
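Cytotoxicity counter-line: IDH1KD HT-1080, 48 h, CellTiter-Glo. Curves classed by r2, magnitude and activity.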
DT40 TDP1 CPT: qHTS for Inhibitors of human tyrosyl-DNA phosphodiesterase 1 (TDP1): qHTS in cells in presence of CPT. 12% of 420,000 active. AID 686979, 2013. chicken DT40 Tdp1-/-;hTDP1 cells + 20 nM CPT, ATP luminescence, 48 h. Potency, µM (highest dose often 46.2 µM), without a hit: at the top dose activity change, negative = growth inhibition, usual class: inhibitors; note: potency is the fitted concentration of half-maximal effect; nearly all actives have a fitted effect of over 55% in size
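Cell growth measured by CellTiter-Glo luminescence after a minimum 48 h, 37 C compound exposure with 20 nM CPT in Tdp1-knockout DT40 cells stably expressing hTDP1, seeded 400/well; qHTS titration format.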
TDP1 cell noCPT: qHTS for Inhibitors of human tyrosyl-DNA phosphodiesterase 1 (TDP1): qHTS in cells in absence of CPT; Potency, µM (series often up to 46.2 µM), inactives show top-dose activity change, negative = growth inhibition, most hits filed as inhibitors; 15% of 420,000 active; DT40 Tdp1-/- hTDP1 cells, no CPT, ATP luminescence, 48 h; AID 686978, 2013; note: potency is the fitted concentration of half-maximal effect; nearly all actives have a fitted effect of over 55% in size
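Chicken DT40 Tdp1-/- cells stably complemented with human TDP1 were seeded at 400 cells/well with DMSO in place of 20 nM camptothecin. After compound pinning, cells grew at least 48 hr at 37 °C; viability read by CellTiter-Glo luminescence.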
HT1080-NT tox: qHTS for induction of synthetic lethality in tumor cells producing 2HG: qHTS for the HT-1080-NT fibrosarcoma cell line; HT-1080-NT fibrosarcoma viability, CellTiter-Glo ATP luminescence, 48 h; Potency, µM (top dose mostly 46.1 µM), without a hit: top-dose activity, negative = less viability, hits mostly cytotoxic; 1.6% of 360,000 active; AID 686970, 2013;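 note: NT is the 2HG producing partner of a matched IDH1 knockdown line; potency is the fitted concentration of half-maximal effect; 0% = DMSO-treated cells and -100% = media-only wells without cells; nearly all actives have a fitted effect of over 55% in size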
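Toxicity toward the 2HG-producing NT line was scored as %Activity, normalised to DMSO and no-cell wells, from CellTiter-Glo luminescence after 48 hours' treatment.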
IL-1B inflam inh: qHTS for Inhibitors of Inflammasome Signaling: IL-1-beta AlphaLISA Primary Screen; THP-1 LPS/ATP IL-1B secretion, AlphaLISA, 16 h; stronger effect = lower value; AID 743279, 2014; activity change, % at 57.5 µM; 4.7% of 360,000 active; in the data active = activity change below about -50%; inconclusive = mostly about -30% to -49%
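Secreted IL-1B measured by AlphaLISA bead assay after 16 h compound exposure of THP-1 cells; compounds (final up to 57.5 uM) added 1 h before LPS (250 ng/mL) and ATP (1.25 mM) stimulation; lower signal means less secretion.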
Starred values were filed as active, the others as inactive. Unless noted, calls come from the whole dose curve; as a rule, active = well fitted curve in the direction sought with a large enough effect; inconclusive = small, poorly fitted or top-dose-only effect, or another doubt; inactive = no such curve, though single readings can be large; an effect the other way counts as inactive or inconclusive. Unless noted, % is set by controls: 0 for no effect and ±100 for the full control effect.

Screening COc1ccc(C(=O)OCCN2C(=O)c3ccccc3C2=O)cc1 returned HT1080 IDH1KD tx 13%, DT40 TDP1 CPT -27%, TDP1 cell noCPT -13%, HT1080-NT tox 11% and IL-1B inflam inh 2.
Screening CCN(CC)CCCNC(=O)Cn1c(-c2cccs2)cc2cc(Cl)ccc21 returned DT40 TDP1 CPT inconclusive and TDP1 cell noCPT 21µM*.
Oc1ccc(N2CCN(c3ncnc4sc5c(c34)CCC5)CC2)cc1 was read as HT1080 IDH1KD tx inconclusive, DT40 TDP1 CPT 23µM*, TDP1 cell noCPT 13µM*, HT1080-NT tox -24% and IL-1B inflam inh -28.
`CC1(C)CN(Cc2ccccc2)C(=O)[C@H]1CC(=O)Nc1ccc(Br)cc1` gave HT1080 IDH1KD tx 10%, DT40 TDP1 CPT inconclusive, TDP1 cell noCPT 13µM*, HT1080-NT tox 1% and IL-1B inflam inh -16.
For COc1cc(C=C2C(=O)c3ccccc3C2=O)cc(OC)c1OC the results were HT1080 IDH1KD tx 12%, DT40 TDP1 CPT inconclusive, TDP1 cell noCPT -5%, HT1080-NT tox 19% and IL-1B inflam inh -7.
For CCCCOC(=O)c1ccc(N/C(=N\S(=O)(=O)c2ccccc2)c2ccccc2)cc1 the results were HT1080 IDH1KD tx inconclusive, DT40 TDP1 CPT 5%, TDP1 cell noCPT inconclusive, HT1080-NT tox inconclusive and IL-1B inflam inh -54*.
Screening Cc1sc2ncnc(N3CCN(CCOc4ccc(Cl)cc4)CC3)c2c1C returned HT1080 IDH1KD tx inconclusive, DT40 TDP1 CPT 2.5µM*, TDP1 cell noCPT 2.5µM*, HT1080-NT tox inconclusive and IL-1B inflam inh -58*.
COc1ccc(C(CC(=O)c2ccc(C)cc2)Nc2ccc([N+](=O)[O-])cc2)cc1 (centres undefined) was read as HT1080 IDH1KD tx -13%, DT40 TDP1 CPT inconclusive, TDP1 cell noCPT inconclusive, HT1080-NT tox -12% and IL-1B inflam inh inconclusive.
Screening N#Cc1ccc(C23CC4(C2)[C@H](CN(Cc2ccc(-c5ccccc5)cc2)[C@@H]4c2ccccc2)C3c2ccc(C(F)(F)F)cc2)cc1 (some centres undefined) returned HT1080 IDH1KD tx 6%, DT40 TDP1 CPT 16µM*, TDP1 cell noCPT inconclusive, HT1080-NT tox 2% and IL-1B inflam inh 1.
COc1cc(/C=C/C(=O)O)cc(S(=O)(=O)Nc2ccc(S(=O)(=O)N3CCCCC3)cc2)c1OC was read as HT1080 IDH1KD tx 16%, DT40 TDP1 CPT 0%, TDP1 cell noCPT 1%, HT1080-NT tox 17% and IL-1B inflam inh 15.
N#C/C(=C/c1ccc(Oc2ccc([N+](=O)[O-])cn2)cc1)C(=O)N1CCOCC1 was read as HT1080 IDH1KD tx -9%, DT40 TDP1 CPT inconclusive, TDP1 cell noCPT -27%, HT1080-NT tox -1% and IL-1B inflam inh -29.
Screening Cc1ccc(-c2nnn(CC(=O)N(Cc3cccs3)C(C(=O)NC3CCCCC3)c3ccco3)n2)o1 (centres undefined) returned HT1080 IDH1KD tx 0%, DT40 TDP1 CPT 26µM*, TDP1 cell noCPT 23µM*, HT1080-NT tox -2% and IL-1B inflam inh 73.
CCC(C(=O)c1ccccc1)P(=O)(NN)c1ccccc1 (centres undefined) was read as HT1080 IDH1KD tx -4%, DT40 TDP1 CPT -5%, TDP1 cell noCPT -10%, HT1080-NT tox -14% and IL-1B inflam inh 15.
OCCN(CCO)CC(O)COCCC12CC3CC(CC(C3)C1)C2 (centres undefined) was read as HT1080 IDH1KD tx inconclusive, DT40 TDP1 CPT inconclusive, TDP1 cell noCPT 21µM*, HT1080-NT tox inconclusive and IL-1B inflam inh -29.
For COc1ccc(C(=O)NC2CCCc3c2cnn3-c2ccccc2F)cc1OC (centres undefined) the results were HT1080 IDH1KD tx -6%, DT40 TDP1 CPT 5.2µM*, TDP1 cell noCPT 1.6µM*, HT1080-NT tox 4% and IL-1B inflam inh 0.
For O=C1CC(c2cccc([N+](=O)[O-])c2)c2ccc3ccccc3c2N1 (centres undefined) the results were HT1080 IDH1KD tx inconclusive, DT40 TDP1 CPT 26µM*, TDP1 cell noCPT inconclusive, HT1080-NT tox inconclusive and IL-1B inflam inh -4.
`CC1(c2nnc(-c3cccc(Cl)c3)o2)CC(c2cccc(Cl)c2)=NO1` (centres undefined) gave HT1080 IDH1KD tx -2%, DT40 TDP1 CPT inconclusive, TDP1 cell noCPT inconclusive, HT1080-NT tox 4% and IL-1B inflam inh 8.
Cc1ccc(-c2cc(C(=O)OCC(=O)N(C)c3c(N)n(Cc4ccccc4)c(=O)[nH]c3=O)c3ccccc3n2)o1 was read as HT1080 IDH1KD tx -5%, DT40 TDP1 CPT inconclusive, TDP1 cell noCPT inconclusive, HT1080-NT tox -9% and IL-1B inflam inh inconclusive.
`COc1cn(-c2ccccc2)nc1C(=O)OCC(=O)Nc1ccc(C)c(C)c1` gave HT1080 IDH1KD tx 12%, DT40 TDP1 CPT 12%, TDP1 cell noCPT 0%, HT1080-NT tox 18% and IL-1B inflam inh 6.
`COc1ccccc1C(=O)N(Cc1ccco1)Cc1ccccc1F` gave DT40 TDP1 CPT inconclusive and TDP1 cell noCPT 21µM*.
`COc1ccc(-c2nc3ccccc3n3c(-c4cccc(C)c4)c4c(=O)n(C)c(=O)n(C)c4c23)cc1` gave DT40 TDP1 CPT 18µM* and TDP1 cell noCPT -73%.
Screening CCOC(=O)c1ccc(S(=O)(=O)N2CCN(C)CC2)cc1 returned HT1080 IDH1KD tx 15%, DT40 TDP1 CPT 3%, TDP1 cell noCPT -2%, HT1080-NT tox 2% and IL-1B inflam inh 15.
For O=C(c1cccs1)N1CCN(c2nnc(-c3ccccc3)c3ccccc23)CC1 the results were HT1080 IDH1KD tx -14%, DT40 TDP1 CPT inconclusive, TDP1 cell noCPT inconclusive, HT1080-NT tox -26% and IL-1B inflam inh -87*.
Screening CCOc1ccc(S(=O)(=O)N2CCN(C(=O)C3CCC3)CC2)cc1 returned HT1080 IDH1KD tx -12%, DT40 TDP1 CPT inconclusive, TDP1 cell noCPT inconclusive, HT1080-NT tox 3% and IL-1B inflam inh 7.
Screening O=C(Nc1ccccc1)N1CCCN(c2nccc(C(F)(F)F)n2)CC1 returned HT1080 IDH1KD tx 12%, DT40 TDP1 CPT 29µM*, TDP1 cell noCPT inconclusive, HT1080-NT tox 28% and IL-1B inflam inh -5.
Screening CCOC(=O)N1CCC(NC(=O)CCc2c(C)nc3c(c(C)nn3-c3ccccc3)c2C)CC1 returned HT1080 IDH1KD tx -1%, DT40 TDP1 CPT -19%, TDP1 cell noCPT -5%, HT1080-NT tox -8% and IL-1B inflam inh 11.
For CCN(c1ccccc1)S(=O)(=O)c1ccc(Cl)c(C(=O)NC2CCN(Cc3ccccc3)CC2)c1 the results were HT1080 IDH1KD tx -13%, DT40 TDP1 CPT 9.2µM*, TDP1 cell noCPT 6.5µM*, HT1080-NT tox -12% and IL-1B inflam inh -21.
